Rows were chosen to be rich in hits. Some 1.8% of all compounds tested hit in one or more screens of this group.
BRCA1 expr act: BRCA1 expression activation; MCF7-BRCA1-FFLuc reporter, luminescence, 48 h; response scale: scaled: vehicle 0%, 10 µM genistein 100%; Potency, µM (top dose mostly 46.1 µM), hits mostly activators; actives 1.1% (n = 380,000); AID 624202; note: nearly all actives have a fitted effect of over 80% in size
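Reporter cells (MCF7, BRCA1 promoter-firefly luciferase) received library compounds across a concentration series for 48 h. End-point luminescence was measured and concentration-effect curves derived after normalization.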
AT treatment: potential ataxia-telangiectasia treatment; F2112 A-T fibroblasts, KAP-1 phosphorylation AlphaLISA; neocarzinostatin DNA damage 30 min before lysis; Potency, µM (series often up to 57.5 µM), usual class: activators; actives 0.19% (n = 320,000); AID 485349; note: nearly all actives have a fitted effect of over 45% in size
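hTERT-immortalized A-T patient fibroblasts (F2112), 500 cells/well in OPTI-MEM, 1% FBS, got compounds for 60 min, then NCS for 30 min at 37C. Lysates were then assayed for phospho-KAP-1 by AlphaLISA (anti-pKAP1 donor, anti-KAP1 acceptor beads), 6 hr at 25C.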
Akt phos inh: inhibitors of Akt phosphorylation; AID 651550; Neuro2A IGF-stimulated pAkt S473 HTRF, 20 min; active compounds read low; activity change, % for hits at 50 µM; actives 0.32% (n = 360,000); in the data active = activity change below about -80%; inconclusive = mostly about -51% to -80%
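Neuro2A cells in DMEM with 0.5% FBS, overnight at 37 deg C, given compound at single 50 µM final, then IGF (6 nM final) for 20 min at 37 deg C. Lysed; phospho-Akt Ser473 by HTRF after 24 h, 665/615 ratio.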
MmCpn inh: M. maripaludis TRiC chaperonin inhibition; actives 0.031% (n = 330,000); purified Mm-Cpn ATPase, ADP Transcreener TR-FRET; Potency, µM (titrated, usually from 76.9 µM), usual class: inhibitors; note: nearly all actives have a fitted effect of over 80% in size
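Eu-cryptate anti-ADP/ADP-d2 competition gives a ratio inversely related to ADP. Enzyme at 25 nM was pre-exposed to compound for 10 min, then given 10 uM ATP for 30 min, 37°C throughout.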
CCT chaperon mod: modulators of cytosolic chaperonin (CCT/TRiC) activity. AID 651819. purified chaperonin ATPase assay, HTRF ADP detection, 30 min. activity change, % (concentration not given with the values), hits read low. actives 0.3% (n = 360,000); in the data active = activity change below about -30%
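ATPase activity: ADP formed was measured by HTRF Transcreener (665/615 nm ratio) after 30 min at 37 deg C with 10 uM ATP. Compounds screened at one 76 uM concentration against 40 or 20 nM TRiC in Tris pH 7.4/KCl/MgCl2/DTT buffer.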
A number is an active result; – = inactive; ? = inconclusive; · = no result shown. Unless noted, calls come from the whole dose curve; as a rule, active = well fitted curve in the direction sought with a large enough effect; inconclusive = small, poorly fitted or top-dose-only effect, or another doubt; inactive = no such curve, though single readings can be large; an effect the other way counts as inactive or inconclusive.

SMILES	BRCA1 expr act	AT treatment	Akt phos inh	MmCpn inh	CCT chaperon mod
O=C(NCCCN1CCN(c2cccc(Cl)c2)CC1)Nc1ccccc1C(F)(F)F	–	·	·	·	·
Cc1ccc(NC(=O)CCc2c(C)nn(-c3ccc(N4CCCCC4)nn3)c2C)cc1	4µM	–	–	–	–
Cc1ccc(S(=O)(=O)N2CCN(c3nc(-c4ccnnc4)nc4ccccc34)CC2)cc1	–	·	·	·	·
CCOC(=O)C1CCN(S(=O)(=O)c2cc(Cl)c(C)cc2OC)CC1	–	–	-105%	–	–
COc1ccc([C@@H]2CC=C(C(=O)O)[C@H](c3ccccc3)N2S(=O)(=O)c2ccccc2C)cc1	–	–	–	–	-49
Cc1coc2cc3oc(=O)c(CCC(=O)NC4CC4)c(C)c3cc12	?	–	–	–	–
CCOC(=O)CC(=O)Nc1nc2ccccc2s1	–	–	–	–	–
O=C(CSc1ncccn1)Nc1ccc2c(c1)OCO2	–	–	–	–	–
CNC(=S)N1C2CCCC1CC(NC(=O)c1ccc(C)cc1)C2 (stereo not given)	–	·	–	·	-48.2
CCOC(=O)c1sc(-c2ccc(F)cc2)cc1N	11µM	–	–	–	–
CN(C)/C=N/C(=S)Nc1ccc(Cl)cc1Cl	5.01µM	–	–	–	–
CC1CCc2nc(NC(=O)CN3CCN(c4ccc(F)cc4)CC3)sc2C1 (stereo not given)	–	–	–	–	–
Cc1ccc(Cl)c(NC(=O)COC(=O)c2nn(C)c(=O)c3ccccc23)c1Cl	–	–	–	–	-42.8
CC(=O)c1ccc(NC(=O)c2ccn[nH]2)cc1	?	–	–	–	–
CC(=O)c1cccc(CN(C)CC2CCCN(CCc3ccccc3C)C2)c1 (stereo not given)	–	–	–	–	–
Cn1c(-c2ccc(C(C)(C)C)cc2)n[nH]c1=S	20µM	–	–	–	–
N=c1oc2c3c4c(cc2cc1C(=O)Nc1ccccc1)CCCN4CCC3	–	16µM	–	–	–
Clc1ccc(OCCSCc2nc3ccccc3[nH]2)cc1	–	·	–	–	–
CC(C)(C)c1ccccc1OCCCCN1CCCC1	–	·	·	–	–
CN(C)C1(CNC(=O)COc2cccc(Cl)c2)CCCCC1	–	·	·	·	·
CC1CCc2c(sc(/N=C/c3cccnc3)c2C(N)=O)C1 (stereo not given)	–	–	–	–	–
CC(C)(C)C(=O)Cn1c(=O)n(-c2ccc(Cl)c(Cl)c2)c(=O)c2c3c(sc21)CCCC3	–	·	·	·	·
O=C(NC1CCCc2ccccc21)c1cnn2c1NC(=C1CC1)C=C2C(F)F (stereo not given)	–	·	·	·	·
Cc1cc2nc(N)sc2cc1[N+](=O)[O-]	13µM	–	–	–	–
Cc1cc(C)nc(N2CCCC(C(=O)NCCc3ccccc3F)C2)n1 (stereo not given)	–	–	–	–	–
SMILES	BRCA1 expr act	AT treatment	Akt phos inh	MmCpn inh	CCT chaperon mod
Cc1ccc(C2CC(c3ccccc3)=NN2c2ccccc2)o1 (stereo not given)	–	20µM	–	–	–
COc1ccc(CCN2CC(C(=O)NCCCn3nc(C)cc3C)CCC2=O)cc1 (stereo not given)	–	–	–	–	–
COc1ccc(OC)c(NC(=O)Nc2nc(C(C)N)cs2)c1 (stereo not given)	–	·	–	·	–
COCC(C)NC(=O)c1cccc(Cl)c1 (stereo not given)	–	·	-114%	·	–
Cc1ccc(-c2csc3ncnc(-n4nc(C)cc4N)c23)cc1	–	–	–	–	-95
O=C(C1CCC(CNc2nc(=S)[nH]c3ccccc23)CC1)N1CCN(c2ccc(F)cc2)CC1 (stereo not given)	–	–	–	–	-36.0
Cc1csc(B(O)O)c1	–	·	·	·	·
CC(=O)c1c(C)[nH]c(C(=O)CSc2nc3ccccc3n2C)c1C	–	–	-85%	–	–
CCCCOc1ccc(C(=O)Nc2ccc3c(c2)OCO3)cc1	–	–	–	–	–
COC(=O)c1cc2c(s1)c1cnn(Cc3ccccc3F)c(=O)c1n2C	·	–	·	–	·
Cc1ccccc1NC(=O)c1nc(SCc2ccccc2F)ncc1Cl	–	·	·	·	·
Brc1ccc(-c2cn3cccnc3n2)cc1	3.55µM	–	–	–	–
O=C(Nc1ccc(F)cc1F)c1ccc2nc(N3CCOCC3)sc2c1	–	–	–	–	–
CC(Sc1nnc(C(C)Oc2ccc(F)cc2)o1)C(=O)NCc1ccc2c(c1)OCO2 (stereo not given)	–	·	–	·	–
O=C(Nc1nc(-c2cccc(Br)c2)cs1)Oc1ccccc1	?	–	–	–	–
COC(=O)c1[nH]c(C)c(/C(O)=C2\C(=O)C(=O)N(CCN3CCOCC3)C2c2cccs2)c1C (stereo not given)	–	–	-96.2%	–	–
O=c1oc2ccccc2cc1-c1csc(NN=C2CCCCC2)n1	?	–	–	–	–
CCC(=O)N1CCc2cc(Br)cc(S(=O)(=O)CC(=O)OC)c21	–	–	-107%	–	–
CCOC(=O)c1sc(N/N=C/c2cccc(C)c2)nc1C	2.82µM	–	–	–	–
CC1CCCCC12NC(=O)N(CC(=O)Nc1sc3c(c1C(N)=O)CCC3)C2=O (stereo not given)	–	–	-120%	–	–
O=C(Nc1ccc2c(c1)OCO2)c1cccc(Cl)c1	11.2µM	–	–	–	–
COc1cccc(-n2nc3c(-n4ncc(C#N)c4N)nnc(C)c3c2C)c1	–	–	-123%	–	–
O=C(Nc1nnc(CC(c2ccccc2)c2ccccc2)s1)c1ccco1	–	–	-112%	–	–
COc1ccc(C(=O)N2CCCC(c3nc(-c4ccc(C)o4)no3)C2)cc1OC (stereo not given)	–	–	–	–	–
O=C(CN1C(=O)C2(SCC(=O)N2c2ccc(Cl)cc2)c2ccccc21)NCCc1ccccc1 (stereo not given)	–	·	·	·	·
SMILES	BRCA1 expr act	AT treatment	Akt phos inh	MmCpn inh	CCT chaperon mod
CCOc1ccc(CN(C)C(=O)CCc2ccc(S(=O)(=O)N3CCCCCC3)cc2)cc1	–	–	–	–	–
CNc1nnc(-c2cc3cc(Cl)ccc3oc2=O)s1	10µM	·	–	–	–
CC(C)(C)/C(O)=C/c1nc2ccccc2oc1=O	–	–	–	–	–
Cc1ccc(-c2cc(C(=O)NCc3ccco3)no2)cc1	4µM	–	·	–	–
COc1ccc(Cl)cc1NC(=O)Cn1c(=O)n(CCC(=O)NCc2ccc3c(c2)OCO3)c(=O)c2ccccc21	–	·	·	·	·
Cc1ccc2oc(-c3cccc(NC(=O)COc4ccc(Cl)cc4)c3C)nc2c1	–	·	·	·	·
COc1cc(O)cc(/C=C/c2ccccc2)c1	?	·	–	·	–
COc1ccc(OCC(=O)Nc2nc3ccccc3[nH]2)cc1	10µM	–	·	–	–
CC(=O)c1cccc(NC(=O)c2cc(-c3cccs3)on2)c1	10µM	–	–	–	–
COc1cc(NC(=O)c2cc(-c3ccc(C)cc3)on2)cc(OC)c1OC	–	–	–	–	–
COc1ccc2c(-c3cc4ccc(OCc5ccc(F)cc5)cc4oc3=O)cc(=O)oc2c1	–	–	–	–	–
CC(=O)c1c(C)nc(C)nc1NC(=O)C(C)C	–	–	-124%	–	–
